In the supplement of paper PMC6555819:

Columns and labels:
Assay in all cases: PBM binding z-score (relative to random genomic background probes); higher = stronger binding; sequences stand for … in GC…GCGATTGACAGCGTAGAATGAAGG
[1] = test system: FXR:RXRa (NR concentration 270 nM, RXRa partner concentration 90 nM)
How it was run: (§1)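 Binding z-scores were set against random background probes. The data came from custom Agilent 4×180K protein-binding microarrays carrying double-stranded probes with 34-nt variable regions, incubated 1 h with ligand-free nuclear receptor dimers. Partner-specific antibodies detected binding, and scanned fluorescence was regression-normalized.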

[2] = test system: LXRa:RXRa (NR concentration 270 nM, RXRa partner concentration 90 nM)
How it was run: as §1

[3] = test system: LXRa homodimer (NR concentration 270 nM)
How it was run: as §1

[4] = test system: LXRb:RXRa (NR concentration 270 nM, RXRa partner concentration 90 nM)
How it was run: as §1

[5] = test system: LXRb homodimer (NR concentration 270 nM)
How it was run: as §1

[6] = test system: PPARa:RXRa (NR concentration 270 nM, RXRa partner concentration 90 nM)
How it was run: as §1

[7] = test system: PPARg:RXRa (NR concentration 180 nM, RXRa partner concentration 90 nM)
How it was run: as §1

[8] = test system: PPARg:RXRa 270nM:90nM, anti-RXR (NR concentration 270 nM, RXRa partner concentration 90 nM)
How it was run: as §1

[9] = test system: PPARg:RXRa 30nM:10nM, anti-RXR (NR concentration 30 nM, RXRa partner concentration 10 nM)
How it was run: as §1

[10] = test system: PPARg:RXRa 90nM:30nM, anti-RXR (NR concentration 90 nM, RXRa partner concentration 30 nM)
How it was run: as §1

Sequence | PBM binding z-score [1] | PBM binding z-score [2] | PBM binding z-score [3] | PBM binding z-score [4] | PBM binding z-score [5] | PBM binding z-score [6] | PBM binding z-score [7] | PBM binding z-score [8] | PBM binding z-score [9] | PBM binding z-score [10]
ATATGTAGGTTTAGGGTCATTCAGGTTGGTTCGC | 4.11 | 3.91 | 1.71 | 3.97 | 1.36 | 4.59 | 5.96 | 6.54 | 4.91 | 6.7
CCTACTCGGCCATTCAGAGGTCATTGATCATATG | 3.34 | 4.79 | 7.45 | 4.25 | 1.6 | 3.7 | 1.05 | 1.96 | 0.587 | 1.31
GGAACGAGGGCATTCGAGTTAATAGCATGGCGAT | 1.38 | 1.05 | -0.476 | 0.179 | -0.759 | 1.58 | 1.18 | 0.939 | 0.26 | 1.09
TTACCAAGGTGAGCTAAGGTCGTTGATCCAACTC | 3.04 | 1.56 | -0.466 | 0.977 | -1.12 | 1.66 | 0.5 | 1.42 | 0.431 | 0.771
TCTAGTTGCTCACGGAGGTCACACACGACGGGTA | 2.59 | 3.1 | 1.86 | 3.22 | 0.53 | 3.62 | 1.55 | 2.79 | 3.16 | 2.76
ACTATTAGTGGAGACGAGGGCAACCGATAGGTTG | 0.0192 | -0.21 | -0.488 | -0.347 | -0.31 | -0.00529 | 0.674 | 0.335 | -0.0792 | 0.232
ATATGTAGGTTAGGTGGGGTCATTCAGACTAGGC | 5.01 | 6.16 | 3.73 | 5.37 | 2.74 | 5.23 | 5.59 | 5.49 | 2.48 | 4.67
TAGCCTAGGTCGTTGGGCCAGTATAGTACGCATC | 0.234 | -0.0129 | -0.222 | 0.178 | -0.371 | 0.544 | 0.271 | 0.0972 | -0.401 | -0.153
TCATATAGGTAAATGCTAGGTGACAGTCCGATCT | 0.752 | 0.626 | -0.0198 | 0.519 | -0.279 | 1.12 | 0.994 | 2.02 | 3.61 | 2.54
CCTACTGGGACACGAAAGGTCATTGATTCAGTGA | 3.84 | 4.83 | 5.13 | 4.17 | 0.785 | 4.65 | 4.68 | 4.72 | 2.24 | 4.34
GCTTGTGGATCAAGGTTAAGAAAGACTAAGCTAA | 0.286 | 0.783 | -0.433 | 0.442 | -0.254 | 1.52 | 0.82 | 1.79 | 0.395 | 1.24
GCTAGTTGGTCACTAAAAGGTCACACACCGGTCG | 3.49 | 4.28 | 4.38 | 4.27 | 0.864 | 4.44 | 2 | 3.69 | 0.993 | 2.6
GCTGCTAGGTCAGGTTGGTCAGCTATCGGGTACG | 1.38 | 0.811 | -0.13 | 0.574 | -0.138 | 1.42 | 0.304 | 1.19 | -0.614 | 0.562
CCTACTGGGCCACGAAAGGTCAATGATTCAGTGA | 3.22 | 4.61 | 2.93 | 3.95 | -0.0572 | 4.44 | 4.52 | 4.6 | 1.66 | 3.59
CCTTACGGGTCAAGGTTATAACACGGGTGGTACG | 5.53 | 3.71 | 0.233 | 3.44 | 0.254 | 5.22 | 4.63 | 4.8 | 2.22 | 3.94
CTGACTGGGGCAAGGTTACCATAACGCACAGCCA | 0.457 | 0.792 | -0.00434 | 1.54 | -0.221 | 2.63 | 4.03 | 4.4 | 1.45 | 3.67
CGAACTAGCTCAGAACAGGACAGTGAAGGATGAT | -0.682 | -0.642 | -0.0403 | -0.877 | -0.565 | -0.547 | 0.544 | -0.694 | -0.189 | -0.609
TAGCCTAGGTCATTGGTCCAGTATAGTACGCATC | 3.97 | 3.31 | 1.33 | 2.7 | 0.535 | 3.56 | 2.48 | 2.55 | 0.941 | 2.27
CCGACTGGGGCAGAAAGGTTACCATGCCATCCGG | 0.204 | 0.517 | -0.401 | 0.479 | -1.31 | 2.23 | 1.6 | 2.65 | 0.457 | 1.82
ATCGAAAGGTCGAAGGTGAATATACCCACCCGAA | 5.04 | 4.06 | 0.547 | 3.42 | 0.763 | 5.24 | 5.61 | 5.45 | 2.92 | 4.71
TGAATGAGCTTATAAGATCAGGGAACGTTGCAAA | -0.538 | -0.891 | -0.553 | -0.584 | -0.76 | -0.485 | -0.117 | -0.382 | 0.0852 | -0.46
TCATATAGGTAAGACAGGTGAAAGTCGGCATCTA | 1.17 | 1.21 | 0.129 | 0.604 | 0.0128 | 1.49 | 0.925 | 2.42 | 4.15 | 3.3
CCTACTGGGCCACGAAAGGTCATTGAATCAGTGA | 3.69 | 5.1 | 4.09 | 4.26 | 0.492 | 4.68 | 4.56 | 5.1 | 2.28 | 4.03
TCTCGGAGGACACGAGAGGTCAGAGCTCGACATC | 2.17 | 3.37 | 2.61 | 2.53 | -0.47 | 2.99 | 0.952 | 1.88 | 1.53 | 1.48

Sequence | PBM binding z-score [1] | PBM binding z-score [2] | PBM binding z-score [3] | PBM binding z-score [4] | PBM binding z-score [5] | PBM binding z-score [6] | PBM binding z-score [7] | PBM binding z-score [8] | PBM binding z-score [9] | PBM binding z-score [10]
TCTGCTAGGTCACTTGGTCAGCTAACGAGCTGCC | 2.56 | 2.03 | -0.292 | 1.38 | 0.874 | 2.97 | 2.53 | 3.31 | 1.62 | 2.28
ATCTCTAGATAAAGATAGTTCAGTGAATGCAAAT | -0.281 | 0.122 | 0.343 | 0.191 | 0.206 | -0.0361 | 0.872 | 0.0626 | 0.338 | 0.179
TATACAGGGTCAAAGGCCAGAGTACGAATGTCGA | 7.35 | 6.25 | 2.5 | 4.96 | 1.86 | 6.57 | 8.48 | 7.61 | 5.77 | 7.93
TGTTAAAGTTCAAAGGTAACGTAAGTATCCACAC | 6.98 | 6.1 | 5.38 | 4.53 | 2.3 | 5.47 | 7.2 | 6.84 | 4.03 | 6.36
TCATAAAGGTAAATGCTAGGTGAAAGTCCGATCT | 1.41 | 1.31 | 0.158 | 0.935 | -0.29 | 1.55 | 0.57 | 2.52 | 4.21 | 3.45
AATGCAGGGTCATCGTAGGCCAGAGTACGCACAG | 7.22 | 6.03 | 1.22 | 4.54 | -0.0477 | 5.97 | 6.45 | 5.75 | 2.6 | 4.62
CGAACTAGGTCAAGGACAGTGAGTCTCCGCACGC | 3.12 | 1.84 | -0.202 | 0.891 | -0.739 | 4.6 | 7.31 | 6.21 | 3.52 | 5.83
TAGCCTAGGTAATTGGGCCAGTATAGTACGCATC | -0.768 | -1.07 | -0.581 | -0.51 | -0.491 | 0.679 | 0.785 | 0.424 | -0.205 | -0.132
CATACAGGGTCAGCTAGGCCAGACTAGGGACGGC | 4.02 | 2.77 | -0.135 | 1.97 | 0.282 | 4.06 | 3.31 | 2.8 | 0.502 | 1.8
CCGACTGGCGCAAAGGTTACCATACTCAGTACGA | 0.725 | 1.29 | -0.0542 | 1.78 | -0.938 | 3.45 | 5.96 | 6.74 | 4.81 | 6.59
TCATGTAGATCAACAGGAGGTTAAGAAAGATCGA | 0.191 | 1.12 | 0.0437 | 0.814 | -0.691 | 1.38 | 0.396 | 1.35 | 2.65 | 1.97
ACTAGCACGCCAAGTTTGGGTCACTCAAACAAAG | 0.0024 | -0.138 | -0.715 | 0.642 | -0.337 | 1.17 | -0.0065 | -0.00833 | -0.577 | -0.34
ATACCAAGGTGATCGTGAGGTGGTTGATACTAAC | 0.375 | 0.57 | 0.0365 | -0.0432 | 0.00305 | 0.168 | 0.411 | 0.0619 | 0.226 | 0.142
CCTACTGGCCCAAAGGTCATTGATTCCAATGCTC | 4.8 | 5.12 | 4.37 | 4.8 | 1.23 | 5.27 | 7.37 | 7.17 | 5.9 | 7.85
GCTATTAGTTGAAAGGGAAACCGAATGATTCTCG | -0.0917 | -0.171 | 0.0809 | -0.236 | -0.289 | 0.000801 | 0.567 | 1.6 | 0.38 | 1.25
CCGACTGGAGCAAGGTTACCATAACGCACAGCCA | -0.0203 | 0.559 | 0.116 | 0.511 | -0.797 | 1.01 | 1.3 | 1.66 | 0.181 | 0.892
CCTTTTAGTTGACCATAAGGGCAACCGAAGCTCG | 0.795 | 0.621 | 0.344 | 0.707 | 1.3 | 0.649 | 0.247 | 0.669 | 0.0181 | 0.427
TGAACGAGGTTAAAGATCAGGGAACGTGGCGTCG | 2.87 | 2.22 | -0.236 | 1.57 | -0.0519 | 4.05 | 5.17 | 5.68 | 4.28 | 6
GCAAGTTGGTCAGTAAAAGGTCACACACCGGTCG | 3.28 | 4.29 | 4.58 | 4.17 | 0.833 | 4.62 | 3.08 | 4.43 | 2.58 | 3.92
GCTAGCAGCCCATTTGGGTCACTCAATGACGGGC | -0.281 | -0.586 | -0.832 | -0.285 | -0.892 | 0.853 | 0.291 | 0.0178 | -0.724 | -0.506
CGAACCAGGGCATGAGTTGATAGCAAATGCCGAT | -0.0641 | -0.00251 | -0.295 | -0.304 | -1.08 | 0.552 | 1.15 | 1.2 | -0.166 | 0.593
CGTCCAAGTTCATAGGAGGTCAGTGAAGACAGAT | 5.25 | 6.43 | 3.8 | 4.3 | 0.586 | 3.83 | 1.6 | 2.43 | 0.744 | 1.47
CAAACTAAGTCACAGAGGTCAAAGTCCGTGCGTA | 5.08 | 5.61 | 5.8 | 5.22 | 2.02 | 5.18 | 3.74 | 4.78 | 2.63 | 4.18
GCTTGTTGATCAAGGTTAAGAAAGACTAAGCTAA | -0.091 | 0.792 | -0.456 | 0.239 | -0.437 | 1.09 | -0.203 | 0.401 | -0.0921 | 0.472
